Laboratory results: PubChem BioAssay (NCATS)
Values joined by “and” are separate entries in the source; they are usually repeats but may differ in a detail not shown here. Identical values can stand only once. Records with an inconclusive call do not appear. Active and inactive are the calls of the source. The call rests on the fitted dose curve.

Assay: Cytotoxicity counterscreen for inhibitors of SARS-CoV-2 cell entry (AID 1645845); further: on the % scale 0 is the no-effect control and ±100 the full control effect; nearly all actives have a fitted effect of over 50% in size
Details: cell viability (SARS-CoV-2 entry assay cells); series mostly up to 57.1 µM; activity change, negative = cytotoxicity: at the top concentration
Outline: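 HEK293-ACE2 cells (Expi293F stably expressing human ACE2) seeded overnight, then compound for 1 h plus 48 h at 37C. Viability as ATP content by luminescence; normalized to wells with cells and media-only wells.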

Question: Which “activity change, negative = cytotoxicity” value does the source give for `CC(C(O)c1ccccc1)N(C)CCOC(c1ccccc1)c1ccccc1` (stereo unspecified) here?
Answer: -16.7% (inactive)

Question: Which Potency does the source give for `COC(=O)Nc1nc2ccc(S(=O)c3ccccc3)cc2[nH]1` (stereo unspecified) here?
Answer: inactive

Question: For `CCCCCCCCCCCCCCCCC(C(=O)O)C(O)(CC(=O)O)C(=O)O` (stereo unspecified), which “activity change, negative = cytotoxicity” value is on record?
Answer: 4.77% (inactive)

Assay: Primary qHTS to identify inhibitors of SARS-CoV-2 cell entry (AID 1645846); further: nearly all actives have a fitted effect of over 45% in size; further: potency means the concentration at half of the fitted maximal effect
Details: SARS-CoV-2 pseudovirus cell entry assay, luminescence; activity change, negative = inhibition: at 57.1 µM (top of the series) unless noted; series mostly up to 57.1 µM
Outline: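 HEK293-ACE2 (Expi293F, stable hACE2), 1500 cells/well, o/n 37C; cpd 23 nL pin, 1 h; MLV-PP w/ SARS-CoV-2-S (Wuhan-Hu-1, Δ19 C-term); 48 h 37C; Bright-Glo luminescence; normalized vs S-PP and bald PP.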

Question: With `O=C(O)/C=C/c1ccc(Cn2ccnc2)cc1` as the compound, how does the Potency read?
Answer: inactive

Question: Which “outcome” value does the source give for `CCCn1cnc2c1c(=O)n(CCCCC(C)=O)c(=O)n2C` here?
Answer: inactive

Question: With `CN(Cc1ccc(C(C)(C)C)cc1)Cc1cccc2ccccc12` as the compound, how does the activity change, negative = inhibition read?
Answer: 2.25%

Question: For `CCCC(=O)O[C@]1(C(=O)CC)CC[C@H]2[C@@H]3CCC4=CC(=O)CC[C@]4(C)[C@H]3[C@@H](O)C[C@@]21C`, which “outcome” value is on record?
Answer: inactive

Question: For `CC(C)c1cc2c(cc1S(=O)(=O)O)[C@@]1(C)CCC[C@@](C)(C(=O)O)[C@@H]1CC2`, which activity change, negative = inhibition is on record?
Answer: -22.9%

Question: For `O=C(O)CCC(=O)Nc1ccc(S(=O)(=O)Nc2nccs2)cc1`, which “outcome” value is on record?
Answer: inactive

Question: For `CCOC(=O)c1ccc(OC(=O)CCCCCN=C(N)N)cc1`, which Potency is on record?
Answer: inactive

Question: For `CN(C)c1ccc(C(=C2C=CC(=[N+](C)C)C=C2)c2ccccc2)cc1`, which Potency is on record?
Answer: 4.47 µM (active)

Question: Which activity change, negative = inhibition does the source give for `Clc1ccc(Nc2nnc(Cc3ccncc3)c3ccccc23)cc1` here?
Answer: -4.34%

Question: Which activity change, negative = inhibition does the source give for `CCN(CC)CCNC(C(=O)OCCC(C)C)c1ccccc1` (stereo unspecified) here?
Answer: -14.1%

Question: For `C[C@@H]1CCC[C@H](C)N1CCCC(O)(c1ccccc1)c1ccccn1` (stereo partly specified), which activity change, negative = inhibition is on record?
Answer: -1.1%

Question: For `Cc1cccc(N(C)C(=S)Oc2ccc3c(c2)C2CCC3C2)c1` (stereo unspecified), which “outcome” value is on record?
Answer: inactive

Question: With `C1CCC(C(CC2CCCCN2)C2CCCCC2)CC1` (stereo unspecified) as the compound, how does the Potency read?
Answer: 12.6 µM (active) and 17.8 µM (active)

Question: Which Potency does the source give for `Nc1ccc2cc3ccc(N)cc3nc2c1` here?
Answer: 7.94 µM (active)

Question: With `CN(C)CC[C@@H](c1ccc(Cl)cc1)c1ccccn1` as the compound, how does the activity change, negative = inhibition read?
Answer: 0.546%

Question: Which “outcome” value does the source give for `CC(C(=O)O)c1ccc(CC2CCCC2=O)cc1` (stereo unspecified) here?
Answer: inactive

Question: With `CCCCOc1ccc(OCCCN2CCOCC2)cc1` as the compound, how does the “outcome” value read?
Answer: inactive

Question: With `CC1(C)O[C@@H]2C[C@H]3[C@@H]4CCC5=CC(=O)CC[C@]5(C)[C@@]4(F)[C@@H](O)C[C@]3(C)[C@]2(C(=O)CCl)O1` as the compound, how does the “outcome” value read?
Answer: inactive

Question: Which “outcome” value does the source give for `CCCCNc1ccc(C(=O)OCCN(C)C)cc1` here?
Answer: inactive

Question: For `CC1=C(CC(=O)O)c2cc(F)ccc2/C1=C\c1ccc(S(C)=O)cc1` (stereo unspecified), which “outcome” value is on record?
Answer: inactive

Question: With `CN1CCN(CCCN2c3ccccc3Sc3ccc(S(=O)(=O)N(C)C)cc32)CC1` as the compound, how does the Potency read?
Answer: 25.1 µM (active)

Question: With `O=C(NOCC1CC1)c1ccc(F)c(F)c1Nc1ccc(I)cc1Cl` as the compound, how does the Potency read?
Answer: 31.6 µM (active)

Question: With `Nc1ccc(S(=O)(=O)Nc2cnc3ccccc3n2)cc1` as the compound, how does the “outcome” value read?
Answer: inactive

Question: For `COc1ccc(CCN2CCC(Nc3nc4ccccc4n3Cc3ccc(F)cc3)CC2)cc1`, which Potency is on record?
Answer: 10 µM (active)

Question: Which Potency does the source give for `CCCCCN=C(N)N/N=C/c1c[nH]c2ccc(OC)cc12` here?
Answer: 22.4 µM (active)

Question: For `O=C(O)CCC(=O)c1ccc(-c2ccccc2)cc1`, which “outcome” value is on record?
Answer: inactive

Question: For `C=CCCCCCCCCC(=O)O`, which “outcome” value is on record?
Answer: inactive [at 27.1 µM]

Question: For `Clc1ccc(C(Cn2ccnc2)OCc2c(Cl)cccc2Cl)c(Cl)c1` (stereo unspecified), which Potency is on record?
Answer: 31.6 µM (active)

Question: For `Cc1cc(C2CCCCC2)n(O)c(=O)c1`, which Potency is on record?
Answer: 17.8 µM (active)

Question: With `COc1ccc2cc1Oc1ccc(cc1)C[C@H]1c3c(cc4c(c3Oc3cc5c(cc3OC)CCN(C)[C@@H]5C2)OCO4)CCN1C` as the compound, how does the Potency read?
Answer: 7.94 µM (active)

Question: With `O=C(Nc1ccc([N+](=O)[O-])cc1Cl)c1cc(Cl)ccc1O` as the compound, how does the Potency read?
Answer: 2.51 µM (active) and 8.91 µM (active)

Question: For `CCC(=O)c1ccc(O)cc1`, which “outcome” value is on record?
Answer: inactive

Question: For `O=c1c(-c2ccccc2)c1-c1ccccc1`, which Potency is on record?
Answer: 31.6 µM (active)

Question: For `O=C(O)CNC(=O)c1ccccc1I`, which activity change, negative = inhibition is on record?
Answer: -21.9%

Question: With `Cc1cc(O)c(C(C)C)cc1Cl` as the compound, how does the “outcome” value read?
Answer: inactive

Assay: VSVG counterscreen qHTS to identify inhibitors of SARS-CoV-2 cell entry (AID 1645847); further: nearly all actives have a fitted effect of over 65% in size; further: potency means the concentration at half of the fitted maximal effect; on activity change, negative = inhibition: on the % scale 0 is the no-effect control and ±100 the full control effect
Details: VSV-G pseudotyped particle entry, luciferase; series mostly up to 57.2 µM; activity change, negative = inhibition: at the top concentration
Outline: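 Expi293F/hACE2 cells, overnight plating; cpd 1 h, 37C/5% CO2; + VSV-G PP (MLV pseudotyping), 48 h; supernatant removed, Bright-Glo luciferase read. Norm: VSV-G PP and bald PP wells.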

Question: Which Potency does the source give for `CC(C(O)c1ccccc1)N(C)CCOC(c1ccccc1)c1ccccc1` (stereo unspecified) here?
Answer: 21.5 µM (active)

Question: Which Potency does the source give for `COC(=O)Nc1nc2ccc(S(=O)c3ccccc3)cc2[nH]1` (stereo unspecified) here?
Answer: 24.1 µM (active)

Question: For `CCCCCCCCCCCCCCCCC(C(=O)O)C(O)(CC(=O)O)C(=O)O` (stereo unspecified), which “activity change, negative = inhibition” value is on record?
Answer: -22.3% (inactive)
